The source made the active and inactive calls. The calls were made as follows: active = hit-call score of the fitted dose curve at least 0.9, where 1 is the maximum; inactive = score below 0.9.
Legend:
[1] = ATG_GLI_CIS: Attagene CIS-FACTORIAL HepG2 Assay for human Zinc Finger Protein GLI1 (AID 2282945); details: HepG2, Attagene cis-factorial reporter mRNA, GLI element; actives raise or lower the signal
Procedure, shortened: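 HepG2 cells transiently transfected with cis-promoter multiplexed reporter units report endogenous transcription factor activity. After 24 h chemical exposure, reporter mRNA was quantified by RT-PCR, 6-FAM labelling, HpaI digestion and capillary electrophoresis, with bidirectional fitting against DMSO.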

[2] = target: Bile acid receptor (Homo sapiens) (UniProt Q96RI1); assay: ATG_IR1_CIS: Attagene CIS-FACTORIAL HepG2 Assay for human Nuclear Receptor Subfamily 1 Group H Member 4 (NR1H4), IR1 submotif (AID 2282946); details: IR1 reporter transcription, actives raise or lower the signal
Procedure, shortened: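 Transient MRTU transfection, HepG2; 24 h dosing; RNA → RT-PCR → 6-FAM primer extension → HpaI digest → capillary electrophoresis fluorescence. Gain/loss of signal fitted relative to DMSO.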

[3] = ATG_GRE_CIS: Attagene CIS-FACTORIAL HepG2 Assay for human Glucocorticoid Response Elements (GRE) (AID 2282947); details: HepG2 GRE cis-reporter, Attagene multiplex mRNA; actives raise or lower the signal
Procedure, shortened: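 HepG2 cells transiently transfected with multiple cis-promoter reporter units measure endogenous TF activity; 24 h compound exposure. Reporter mRNA quantified by RT-PCR, FAM labelling, HpaI digestion and capillary electrophoresis; bidirectional fit vs DMSO baseline.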

[4] = ATG_ISRE_CIS: Attagene CIS-FACTORIAL HepG2 Assay for human Interferon Regulatory Factor 1 (IRF1) binding to an Interferon-Stimulated Response Element (ISRE) (AID 2282948); details: HepG2 ISRE cis-reporter (Attagene), mRNA transcription readout; actives raise or lower the signal
Procedure, shortened: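 Transiently transfected HepG2 cells carrying cis-element reporter units, dosed 24 hours. Reporter mRNA quantified by RT-PCR, fluorescent primer extension, HpaI digestion and capillary electrophoresis. Bidirectional fitting relative to DMSO.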

[5] = ATG_M_32_CIS: Attagene CIS-FACTORIAL HepG2 Assay for M32 Transcription Factor (Internal Marker) (AID 2282949); details: HepG2 Attagene cis-factorial M32 reporter, mRNA; actives raise or lower the signal;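 also: background control marker of the multiplexed CIS panel rather than a real target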
Procedure, shortened: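 Following 24 h chemical exposure of HepG2 cells transiently expressing cis-promoter reporter constructs, reporter transcript levels were determined by RT-PCR with fluorescent labelling and capillary electrophoresis, then fitted bidirectionally against DMSO.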

[6] = ATG_M_06_CIS: Attagene CIS-FACTORIAL HepG2 Assay for M06 Transcription Factor (Internal Marker) (AID 2282950); details: HepG2 Attagene CIS-FACTORIAL M06 internal marker reporter; actives raise or lower the signal
Procedure, shortened: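 Steps: transfect HepG2 with multiplexed cis-element reporter constructs; dose chemical 24 h; extract RNA with DNase treatment; reverse-transcribe, PCR-amplify, 6-FAM label, HpaI digest; separate fragments by capillary electrophoresis. Activity fitted both directions versus DMSO.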

[7] = target: Hypoxia-inducible factor 1-alpha (Homo sapiens) (UniProt Q16665); assay: ATG_HIF1a_CIS: Attagene CIS-FACTORIAL HepG2 Assay for human Hypoxia Inducible Factor 1 (HIF1A) (AID 2282951); details: HepG2 Attagene cis-factorial HIF1a reporter transcription; actives raise or lower the signal
Procedure, shortened: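 HepG2, transient cis-reporter library, 24 h dosing. RNA → RT (oligo dT) → PCR → 6-FAM primer extension → HpaI → CE. Bidirectional curve fit vs DMSO.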

[8] = target: Hepatocyte nuclear factor 6 (Homo sapiens) (UniProt Q9UBC0); assay: ATG_HNF6_CIS: Attagene CIS-FACTORIAL HepG2 Assay for human Hepatocyte Nuclear Factor 6 (HNF6) (AID 2282952); details: HepG2 Attagene cis-factorial HNF6 reporter transcription; actives raise or lower the signal
Procedure, shortened: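 Multiplexed mRNA reporter assay in transfected HepG2; 24 h dosing; RT-PCR plus capillary electrophoresis fluorescence; DMSO-referenced bidirectional curve fitting.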

[9] = target: Heat shock factor protein 1 (Homo sapiens) (UniProt Q00613); assay: ATG_HSE_CIS: Attagene CIS-FACTORIAL HepG2 Assay for human Heat Shock Transcription Factor 1 (HSE) (AID 2282953); details: HepG2 HSE cis-reporter, Attagene RNA transcription; actives raise or lower the signal
Procedure, shortened: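 Cells were transfected with cis-element-driven reporter constructs, dosed for 24 h, then total RNA was reverse-transcribed and reporter cDNA amplified, FAM-labelled and digested with HpaI. Fragments were resolved by capillary electrophoresis; gain or loss was fitted against DMSO.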

[10] = ATG_MRE_CIS: Attagene CIS-FACTORIAL HepG2 Assay for human Metal Responsive Element (MRE) (AID 2282954); details: HepG2 MRE cis-reporter transcription, Attagene multiplex; actives raise or lower the signal
Procedure, shortened: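 HepG2 cells transiently transfected with multiple cis-element reporter units measure endogenous MTF1-driven transcription. After 24 h compound exposure, reporter mRNA is quantified by RT-PCR with 6-FAM labelling, HpaI digestion and capillary electrophoresis; bidirectional fits versus DMSO.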

[11] = ATG_PXRE_CIS: Attagene CIS-FACTORIAL HepG2 Assay for human Pregnane X Receptor Element (PXRE) (AID 2282957); details: HepG2 Attagene CIS-FACTORIAL PXRE reporter, mRNA; actives raise or lower the signal
Procedure, shortened: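 Cells: HepG2, transiently transfected reporter units under cis promoter control. Exposure: 24 h. Detection: reporter mRNA via RT-PCR/CE fluorescence; bidirectional fitting, DMSO-referenced.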

[12] = ATG_Sox_CIS: Attagene CIS-FACTORIAL HepG2 Assay for human SRY-box transcription factor (SOX) (AID 2282960); details: HepG2 Attagene cis-factorial SOX reporter, mRNA; actives raise or lower the signal
Procedure, shortened: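 Cells were transfected with reporter constructs under cis-regulatory promoters, then exposed to chemicals for 24 h. Reporter transcripts were quantified by fluorescence after RT-PCR and capillary electrophoresis; activity was fitted in both directions against DMSO.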

[13] = target: Transcription factor Sp1 (Homo sapiens) (UniProt P08047); assay: ATG_Sp1_CIS: Attagene CIS-FACTORIAL HepG2 Assay for human Specificity Protein 1 (Sp1) (AID 2282961); details: HepG2 Sp1 cis-reporter transcription, actives raise or lower the signal
Procedure, shortened: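 Measures mRNA induction of an Sp1-linked reporter in HepG2 cells 24 h post-dosing. Multiplexed reporters read by RT-PCR and capillary electrophoresis; DMSO serves as negative control and baseline.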

[14] = ATG_SREBP_CIS: Attagene CIS-FACTORIAL HepG2 Assay for human Sterol Regulatory Element Binding (SREBP) (AID 2282962); details: HepG2 Attagene cis-factorial SREBP reporter, mRNA; actives raise or lower the signal
Procedure, shortened: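 HepG2 cells transiently transfected with multiplexed cis-promoter reporter units sensing endogenous transcription factors; reporter mRNA measured 24 h after dosing by RT-PCR, 6-FAM labeling, HpaI digestion and capillary electrophoresis. Bidirectional fit versus DMSO.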

[15] = ATG_PBREM_CIS: Attagene CIS-FACTORIAL HepG2 Assay for human Phenobarbital-responsive Enhancer Module (PBREM) (AID 2282955); details: HepG2 PBREM cis-reporter, Attagene multiplexed transcription; actives raise or lower the signal
Procedure, shortened: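 HepG2, transient MRTU transfection, 24 h dosing; RNA → oligo(dT) RT → PCR → 6-FAM extension → HpaI → CE. Bidirectional fit vs DMSO.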

[16] = target: Paired box protein Pax-6 (Homo sapiens) (UniProt P26367); assay: ATG_Pax6_CIS: Attagene CIS-FACTORIAL HepG2 Assay for human Paired Box 6 (PAX6) (AID 2282956); details: HepG2 CIS-FACTORIAL PAX6 reporter transcription, RNA readout; actives raise or lower the signal
Procedure, shortened: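 HepG2 cells transiently transfected with cis-promoter-driven multiplexed reporter units sensing endogenous transcription factor activity; 24 h chemical exposure. Reporter mRNA quantified by RT-PCR, 6-FAM labelling, HpaI digestion and capillary electrophoresis; bidirectional fit versus DMSO baseline.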

[17] = ATG_PPRE_CIS: Attagene CIS-FACTORIAL HepG2 Assay for human Peroxisome Proliferator-activated Response Element (PPRE) (AID 2282958); details: HepG2 PPRE cis-element reporter, Attagene transcription factor profiling; actives raise or lower the signal
Procedure, shortened: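 Transcript-level reporter induction in transfected HepG2 cells after 24 h chemical exposure, quantified by fluorescence from RT-PCR products separated by capillary electrophoresis.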

[18] = ATG_RORE_CIS: Attagene CIS-FACTORIAL HepG2 Assay for human RAR-related Orphan Receptor Element (RORE) (AID 2282959); details: HepG2 Attagene cis-factorial RORE reporter, mRNA; actives raise or lower the signal
Procedure, shortened: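 Multiplexed reporter assay measuring mRNA induction from a cis promoter element in transiently transfected HepG2 cells after 24 h treatment. Detection via RT-PCR and capillary electrophoresis fluorescence; DMSO serves as baseline.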

[19] = target: Signal transducer and activator of transcription 3 (Homo sapiens) (UniProt P40763); assay: ATG_STAT3_CIS: Attagene CIS-FACTORIAL HepG2 Assay for human Signal Transducer and Activator of Transcription 3 (STAT3) (AID 2282963); details: HepG2, Attagene cis-factorial STAT3 reporter transcription; actives raise or lower the signal
Procedure, shortened: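 HepG2 cells transiently transfected with cis-element-driven multiple reporter transcription units; after 24 h chemical exposure, reporter mRNA measured by RT-PCR, 6-FAM primer-extension labelling, HpaI digestion and capillary electrophoresis. Bidirectional fitting versus DMSO baseline.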

[20] = ATG_TA_CIS: Attagene CIS-FACTORIAL HepG2 Assay for human TA Basal Promoter (AID 2282964); details: HepG2 Attagene CIS-factorial TA basal promoter reporter; actives raise or lower the signal
Procedure, shortened: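 Steps: transfect HepG2 with MRTUs; dose 24 h; isolate RNA, DNase-treat, reverse-transcribe; PCR and FAM-label reporter cDNA; digest with HpaI 2h at 37 C; run capillary electrophoresis. Activity fitted both directions against DMSO.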

Measured: AC50

Heat shock factor protein 1 (Homo sapiens), sequence (Q00613 whole entry, looked up, the tested form may be a part): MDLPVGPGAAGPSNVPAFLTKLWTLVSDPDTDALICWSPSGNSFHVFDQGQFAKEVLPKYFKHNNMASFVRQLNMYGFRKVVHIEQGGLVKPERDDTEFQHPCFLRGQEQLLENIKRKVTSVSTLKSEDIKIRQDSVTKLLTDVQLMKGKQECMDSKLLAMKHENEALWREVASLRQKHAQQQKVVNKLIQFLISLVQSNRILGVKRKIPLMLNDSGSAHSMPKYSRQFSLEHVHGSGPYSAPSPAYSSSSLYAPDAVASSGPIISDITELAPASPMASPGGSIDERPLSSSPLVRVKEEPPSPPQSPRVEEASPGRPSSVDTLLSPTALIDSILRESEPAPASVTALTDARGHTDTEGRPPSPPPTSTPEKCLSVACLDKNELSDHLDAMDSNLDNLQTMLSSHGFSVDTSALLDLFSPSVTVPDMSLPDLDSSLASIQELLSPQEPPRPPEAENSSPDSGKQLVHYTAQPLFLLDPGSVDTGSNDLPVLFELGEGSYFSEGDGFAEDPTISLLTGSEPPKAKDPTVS
Hepatocyte nuclear factor 6 (Homo sapiens), sequence (Q9UBC0 whole entry, looked up): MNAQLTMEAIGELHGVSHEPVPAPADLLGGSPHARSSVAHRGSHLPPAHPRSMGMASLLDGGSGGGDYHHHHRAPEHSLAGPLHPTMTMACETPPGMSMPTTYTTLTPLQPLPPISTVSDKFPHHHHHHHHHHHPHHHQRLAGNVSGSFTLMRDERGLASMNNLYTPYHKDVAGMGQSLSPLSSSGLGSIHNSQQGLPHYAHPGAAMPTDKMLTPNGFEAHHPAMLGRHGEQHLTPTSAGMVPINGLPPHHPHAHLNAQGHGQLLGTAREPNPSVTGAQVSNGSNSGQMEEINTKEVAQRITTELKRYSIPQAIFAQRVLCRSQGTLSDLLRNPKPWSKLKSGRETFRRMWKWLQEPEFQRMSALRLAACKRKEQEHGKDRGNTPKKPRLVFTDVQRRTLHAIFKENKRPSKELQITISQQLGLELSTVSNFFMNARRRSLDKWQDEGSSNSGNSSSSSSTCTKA
Signal transducer and activator of transcription 3 (Homo sapiens), sequence (P40763 whole entry, looked up): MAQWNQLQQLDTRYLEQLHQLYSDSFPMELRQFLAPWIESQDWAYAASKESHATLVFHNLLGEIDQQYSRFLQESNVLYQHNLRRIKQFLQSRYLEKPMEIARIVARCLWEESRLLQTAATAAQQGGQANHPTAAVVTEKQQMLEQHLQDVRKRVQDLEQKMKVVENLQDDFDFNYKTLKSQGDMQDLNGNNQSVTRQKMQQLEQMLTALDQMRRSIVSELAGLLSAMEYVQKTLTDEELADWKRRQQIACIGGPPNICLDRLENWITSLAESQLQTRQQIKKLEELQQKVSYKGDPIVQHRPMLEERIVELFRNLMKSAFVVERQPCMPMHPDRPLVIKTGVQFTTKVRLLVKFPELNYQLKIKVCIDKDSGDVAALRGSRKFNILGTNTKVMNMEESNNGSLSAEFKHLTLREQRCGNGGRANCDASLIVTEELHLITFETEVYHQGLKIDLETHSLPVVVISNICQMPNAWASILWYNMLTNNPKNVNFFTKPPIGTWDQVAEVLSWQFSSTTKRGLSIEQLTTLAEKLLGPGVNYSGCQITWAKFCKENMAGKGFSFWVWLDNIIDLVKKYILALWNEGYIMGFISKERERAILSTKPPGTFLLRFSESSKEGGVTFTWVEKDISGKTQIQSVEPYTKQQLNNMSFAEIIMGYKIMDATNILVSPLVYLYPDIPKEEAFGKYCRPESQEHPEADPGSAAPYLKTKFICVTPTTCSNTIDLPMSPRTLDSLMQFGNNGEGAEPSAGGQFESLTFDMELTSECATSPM
Transcription factor Sp1 (Homo sapiens), sequence (P08047 whole entry, looked up): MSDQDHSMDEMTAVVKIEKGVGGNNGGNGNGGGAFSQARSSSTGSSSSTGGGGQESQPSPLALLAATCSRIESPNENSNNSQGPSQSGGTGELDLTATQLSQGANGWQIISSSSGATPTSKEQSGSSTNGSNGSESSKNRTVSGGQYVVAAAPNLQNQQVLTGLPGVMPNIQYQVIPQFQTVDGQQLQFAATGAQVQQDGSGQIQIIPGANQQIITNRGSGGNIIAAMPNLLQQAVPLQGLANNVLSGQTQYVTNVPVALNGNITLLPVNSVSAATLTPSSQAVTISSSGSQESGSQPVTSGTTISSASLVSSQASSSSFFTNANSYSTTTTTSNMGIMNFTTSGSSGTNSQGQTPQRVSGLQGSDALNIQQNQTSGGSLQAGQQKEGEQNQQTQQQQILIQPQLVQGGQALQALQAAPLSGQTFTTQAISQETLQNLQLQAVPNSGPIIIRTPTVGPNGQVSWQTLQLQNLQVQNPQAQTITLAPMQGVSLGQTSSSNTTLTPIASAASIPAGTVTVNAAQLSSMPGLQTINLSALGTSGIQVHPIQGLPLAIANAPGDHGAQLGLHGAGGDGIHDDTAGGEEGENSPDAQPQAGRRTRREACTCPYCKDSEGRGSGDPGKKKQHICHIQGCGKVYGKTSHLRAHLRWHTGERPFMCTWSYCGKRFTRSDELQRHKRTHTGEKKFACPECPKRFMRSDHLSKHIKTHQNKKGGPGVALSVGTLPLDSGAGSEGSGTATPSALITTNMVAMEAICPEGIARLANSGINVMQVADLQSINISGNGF
Hypoxia-inducible factor 1-alpha (Homo sapiens), sequence (Q16665 whole entry, looked up): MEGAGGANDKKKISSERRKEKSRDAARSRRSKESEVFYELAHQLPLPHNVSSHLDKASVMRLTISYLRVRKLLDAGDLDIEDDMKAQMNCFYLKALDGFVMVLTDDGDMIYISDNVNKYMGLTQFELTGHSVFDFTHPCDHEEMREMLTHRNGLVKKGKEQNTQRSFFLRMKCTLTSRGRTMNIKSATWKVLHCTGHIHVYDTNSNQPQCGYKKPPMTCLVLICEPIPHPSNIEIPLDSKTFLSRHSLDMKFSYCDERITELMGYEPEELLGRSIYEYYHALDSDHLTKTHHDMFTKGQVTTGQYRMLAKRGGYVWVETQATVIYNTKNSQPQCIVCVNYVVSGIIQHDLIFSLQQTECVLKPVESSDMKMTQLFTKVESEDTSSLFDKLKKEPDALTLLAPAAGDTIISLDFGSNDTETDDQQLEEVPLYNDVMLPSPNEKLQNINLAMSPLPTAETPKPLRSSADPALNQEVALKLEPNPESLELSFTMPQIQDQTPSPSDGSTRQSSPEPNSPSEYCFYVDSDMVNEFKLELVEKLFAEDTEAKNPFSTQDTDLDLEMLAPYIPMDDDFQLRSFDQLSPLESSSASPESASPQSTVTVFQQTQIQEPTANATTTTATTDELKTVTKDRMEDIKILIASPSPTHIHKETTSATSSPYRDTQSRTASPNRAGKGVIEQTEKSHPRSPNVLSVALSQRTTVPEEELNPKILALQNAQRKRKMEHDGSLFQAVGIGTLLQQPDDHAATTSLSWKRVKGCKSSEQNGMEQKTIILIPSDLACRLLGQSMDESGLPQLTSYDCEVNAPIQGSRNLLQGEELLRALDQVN
Paired box protein Pax-6 (Homo sapiens), sequence (P26367 whole entry, looked up): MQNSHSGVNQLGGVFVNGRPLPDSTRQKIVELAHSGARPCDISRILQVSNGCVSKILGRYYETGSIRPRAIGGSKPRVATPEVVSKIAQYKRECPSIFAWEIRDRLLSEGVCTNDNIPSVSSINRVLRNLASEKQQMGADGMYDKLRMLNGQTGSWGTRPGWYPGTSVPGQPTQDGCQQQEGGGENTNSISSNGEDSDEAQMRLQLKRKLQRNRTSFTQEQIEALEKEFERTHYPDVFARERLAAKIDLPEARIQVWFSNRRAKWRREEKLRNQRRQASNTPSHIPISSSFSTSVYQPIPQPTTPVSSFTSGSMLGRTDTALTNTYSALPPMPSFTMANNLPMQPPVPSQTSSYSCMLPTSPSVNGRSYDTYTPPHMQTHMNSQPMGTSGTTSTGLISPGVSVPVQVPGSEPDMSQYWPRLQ
Bile acid receptor (Homo sapiens), sequence (Q96RI1 whole entry, looked up): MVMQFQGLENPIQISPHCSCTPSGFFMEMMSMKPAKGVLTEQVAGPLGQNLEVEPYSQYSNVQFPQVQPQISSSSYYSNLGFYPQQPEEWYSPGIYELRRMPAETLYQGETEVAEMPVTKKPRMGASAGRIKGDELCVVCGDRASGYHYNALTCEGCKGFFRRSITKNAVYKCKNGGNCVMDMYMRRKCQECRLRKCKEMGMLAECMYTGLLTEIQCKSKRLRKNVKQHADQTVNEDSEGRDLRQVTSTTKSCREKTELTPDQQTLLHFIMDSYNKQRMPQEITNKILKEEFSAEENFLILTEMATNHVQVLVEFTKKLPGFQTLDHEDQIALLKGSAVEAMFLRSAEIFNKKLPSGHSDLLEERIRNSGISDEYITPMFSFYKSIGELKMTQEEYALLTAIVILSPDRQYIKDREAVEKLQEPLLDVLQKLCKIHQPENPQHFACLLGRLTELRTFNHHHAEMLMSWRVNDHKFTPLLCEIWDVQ

O=C(O)c1ccc2c(c1)C(=O)OC2=O
not listed: [15] | [16] | [17] | [18] | [19] | [20]
inactive: all other assays above

CCCCC(C=O)CC (centres undefined)
not listed: [9] | [14]
inactive: all other assays above

O=C(Nc1ccccc1)c1cc(Cl)ccc1O
active: [9] 2.93 µM | [10] 23.9 µM | [11] 25.6 µM | [18] 15.5 µM | [13] 3.65 µM | [14] 5.55 µM
not listed: [15] | [17] | [20]
inactive: all other assays above

O=C1CCCN1C1CCCCC1
active: [11] 57.1 µM
not listed: [9] | [16] | [17]
inactive: all other assays above

CCCCCCCCCCCC(C)=O
active: [1] 166 µM | [8] 123 µM | [10] 179 µM | [11] 25.6 µM | [17] 159 µM | [13] 154 µM | [14] 141 µM
not listed: [15]
inactive: all other assays above

CO[Si](CCCS)(OC)OC
not listed: [9] | [15] | [18]
inactive: all other assays above

CCCCCC(=O)OCC
not listed: [9] | [15] | [17] | [20]
inactive: all other assays above

C=CCCCCCCCCOC(C)=O
not listed: [15] | [16] | [17] | [18]
inactive: all other assays above

CCOB(OCC)OCC
not listed: [15] | [19]
inactive: all other assays above

CCCCNS(=O)(=O)c1ccccc1
active: [11] 26.7 µM
not listed: [15] | [17] | [20]
inactive: all other assays above

CC12CCC(CC1)C(C)(C)O2
not listed: [15]
inactive: all other assays above

CN(C)c1ccc2nc3ccc(=[N+](C)C)cc-3sc2c1
active: [4] 41.6 µM | [7] 0.766 µM | [11] 3.95 µM
not listed: [9] | [13] | [17] | [18] | [19]
inactive: all other assays above

CCNc1nc(NC(C)(C)C)nc(OC)n1
active: [11] 10.3 µM
not listed: [8] | [18] | [19]
inactive: all other assays above

CCC(C)N (centres undefined)
active: [11] 47.5 µM
not listed: [15]
inactive: all other assays above

CC1CCC(=O)C1=O (centres undefined)
active: [11] 59 µM
not listed: [9] | [18]
inactive: all other assays above

CCC(C)C(=O)OC (centres undefined)
not listed: [13] | [15] | [19]
inactive: all other assays above
